An excerpt weighted towards active compounds, which were near 2.2% of everything screened.
HTR2A ag = agonists of mouse serotonin 5-HT2A receptor (HTR2A) | P35363 | CHO-K1 mHTR2A beta-arrestin complementation, luminescence; percent of 30 µM serotonin response | activation, % at 7.6 µM | hit rate 0.66% among 360,000 | AID 624169;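 active = activation above a run cutoff, the mean activation of all tested compounds plus 3 SD, cut at about 14% in these data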;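 also: 0% = plate median of compound wells and 100% = 30 µM serotonin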
HTR5A ag = counter-screen for OPRM1-OPRD1 agonists: human HTR5A agonism | P47898 | AID 504692 | activation, % at 9.3 µM | hit rate 0.61% among 340,000 | HTR5A agonist assay, luminescence, cell-based; in the data active = activation mostly above about 9.5%, no sharp cut-off; inactive = mostly below about 7.6%;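 also: 0% = cells with vehicle only and 100% = reference agonist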
MOR-DOR inv ag = inverse agonists of human mu-delta opioid receptor heterodimerization. AID 504357. inhibition, % at 9.3 µM. hit rate 0.21% among 340,000. P35372+P41143. cell-based MOR-DOR heterodimer luminescence, inverse agonism; in the data active = inhibition above about 22%, passing the limit was not always enough;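 also: 0% = cells with DMSO and 100% = wells without cells with DMSO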
MOR-DOR ag = agonists of human mu-delta opioid receptor heterodimerization; activation, % at 9.3 µM; cells, OPRM1-OPRD1 heterodimerization, luminescence; AID 504326; hit rate 0.3% among 340,000; in the data active = activation above about 18%;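 also: 0% = vehicle-treated cells and 100% = reference agonist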
sPLA2-III inh = Inhibits HGIII-sPLA2 liposome hydrolysis, primary screen. Q9NZ20. QFRET BODIPY PC-A2 liposome hydrolysis, fluorescence. inhibition, % at 12.2 µM. AID 743126. hit rate 0.56% among 370,000;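 active = inhibition above mean plus 3 SD of compounds lying within the high and low control bounds, cut at about 19% in these data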;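 also: 0% = median of test compound wells and 100% = no enzyme DMSO wells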
HTR5A inv ctr = inverse agonist of human HTR5A in OPRM1-OPRD1 counter-screen | P47898 | HTR5A cell line, luminescence, inverse agonism | inhibition, % at 9.3 µM | hit rate 0.083% among 340,000; in the data active = inhibition mostly above about 23%, no sharp cut-off; inactive = mostly below about 18%;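 also: 0% = cells with DMSO and 100% = no-cell wells with DMSO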
OPRM1 ag = OPRM1 agonism in mouse HTR2A counterscreen. activation, % at 9.3 µM. U2OS OPRM1 beta-arrestin PathHunter, luminescence; DMSO 0%, DAMGO 9.3 µM 100%. shares compounds with HTR2A ag. AID 624380. hit rate 5.3% among 2,300;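 active = mean activation above the mean of DMSO-only wells plus 3 SD, cut at about 0.5% in these data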
Target sequence (P35372 whole entry, looked up): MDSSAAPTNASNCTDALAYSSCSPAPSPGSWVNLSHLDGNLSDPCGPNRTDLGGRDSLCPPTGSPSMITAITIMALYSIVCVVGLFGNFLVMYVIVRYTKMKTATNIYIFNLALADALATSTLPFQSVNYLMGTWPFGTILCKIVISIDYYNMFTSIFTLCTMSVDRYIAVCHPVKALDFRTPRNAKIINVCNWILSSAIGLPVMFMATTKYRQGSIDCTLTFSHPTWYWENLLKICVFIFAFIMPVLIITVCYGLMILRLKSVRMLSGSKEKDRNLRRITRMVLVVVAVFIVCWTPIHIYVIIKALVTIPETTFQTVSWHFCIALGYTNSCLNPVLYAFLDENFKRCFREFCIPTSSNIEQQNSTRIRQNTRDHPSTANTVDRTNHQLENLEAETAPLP
HTR2A ag conf = mouse HTR2A agonism confirmed. shares compounds with HTR2A ag. CHO-K1 PathHunter beta-arrestin recruitment, luminescence; DMSO 0%, 30 µM serotonin 100%. activation, % at 7.6 µM. hit rate 19% among 2,300. AID 624381;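 active = mean activation across triplicates above the hit threshold derived in the original primary screen, cut at about 15% in these data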
An asterisk follows results filed as active; . = no result given.

SMILES	HTR2A ag	HTR5A ag	MOR-DOR inv ag	MOR-DOR ag	sPLA2-III inh	HTR5A inv ctr	OPRM1 ag	HTR2A ag conf
COc1ccccc1CNS(=O)(=O)c1c(C)nc2scc(C)n2c1=O	14.8*	-1.4	4.3	-0.8	6.7	8.9	-0.1	1.0
CCN1C(=O)[C@H]2[C@@H](c3ccc(C)cc3)N[C@]3(CCCN(Cc4cccn4C)C3=O)[C@H]2C1=O	21.1*	.	.	.	1.2	.	-0.5	-2.0
C[C@H]1[C@@H](NC(=O)C(c2ccccc2)c2ccccc2)CC[C@@]23CCCN2C(=O)CCC[C@@H]13	.	.	.	.	-2.8	.	.	.
O=C(O)C1C2C=CC(C2)C1C(=O)NCCc1cccc(Cl)c1 (stereo unspecified)	31.6*	7.8	0.8	-0.1	4.3	-102.8	-0.3	5.2
COc1ccc(OC)c(CCNC(=O)c2ccc(NC3=NC4CS(=O)(=O)CC4S3)cc2)c1 (stereo unspecified)	16.9*	-1.1	5.0	-0.9	2.4	-0.9	0.3	0.2
OCC1OC(n2ccc3c(NO)ncnc32)C(O)C1O (stereo unspecified)	18.0*	3.6	-3.2	0.7	-3.9	-13.8	0.3	12.9
COC(=O)[C@]12C[C@H](CC(=O)NCCCCc3ccccc3)C(=O)N(CCc3ccc(OC)c(OC)c3)C1=C[C@H](COCc1ccccc1)O[C@@H]2C	.	.	.	.	-11.3	.	.	.
O=S(=O)(Nc1ccc(-c2ccc3nncn3n2)cc1)c1ccccc1Cl	9.4	2.1	2.0	-0.4	-3.5	-5.7	.	.
CCCNC(=O)C1(C)CCCN(C(=O)c2ccccc2F)C1 (stereo unspecified)	17.4*	.	.	.	2.0	.	-0.6	-2.9
Cc1cc(C(=O)NNc2ccccc2F)no1	0.9	-3.4	20.0	-3.9	5.2	-38.4	.	.
COC(=O)[C@]1(C)N[C@H](CN(C)C(=O)Nc2ccc(C)cc2)[C@@H]2C(=O)N(Cc3ccccc3)C(=O)[C@@H]21	-0.7	-3.7	1.4	-0.3	7.0	13.6	.	.
COc1ccc(C(=O)NCC(=O)OCC(=O)c2cc(OC)c(OC)c(OC)c2)cc1OC	14.6*	-4.1	5.8	-0.8	8.2	11.6	-0.7	0.2
O=C(Nc1ccccc1)Nc1nnc(-c2cccs2)s1	21.3*	2.8	-40.1	7.9	-6.6	11.0	0.0	-2.5
